# Results taken from PubChem BioAssay (NCI).
# The panel holds about 83,000 compounds, 20% with a hit somewhere; the sample as a whole holds those more often.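 Testing used 96-well plates and a 48-hour single-concentration exposure. Example: -40 means 40% of the starting cells died.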 Unmarked numbers belong to inactive results. The source made the active and inactive calls.
# System: M14 melanoma
# Test: NCI-60 one-dose screen, 48 h (100 = growth as untreated, 0 = no growth, -100 = all killed)
# Conditions: 10 µM unless noted
# Procedure: Growth inhibition of the M14 human tumor cell line is measured as a screen for anti-cancer activity. Cells are grown in 96 well plates and exposed to the test compound for 48 hours. Compounds are tested at a single concentration, which is 10^-5 M for most compounds. The reported endpoint is percent growth (GI% or GIPRCNT), where numbers from 0 - 100% represent growth inhibition, and numbers from -100% - 0 represent cell death. For example, a value of 40 represents 60% growth inhibition. A value of 0 means no net growth occurred over the course of the experiment. A value of -40 indicates 40% of cells at the beginning of the experiment died by the end of the experiment. A value of -100 means all cells are dead at the end of the experiment.
# NCI-60 Human Tumor Cell Lines Screen was performed using the standard one-dose NCI protocol, which is described in more detail at https://dtp.cancer.gov/discovery_development/nci-60/default.htm.
# Compounds with GIPRCNT values below 10 were considered active. Activity score was based on GIPRCNT using the following formula: […]
# Score is 0 for GIPRCNT values of 100 or above, 50 for GIPRCNT values of 0, and 100 for GIPRCNT values of -100.
row,Structure (SMILES),growth
1,CC(C)C(C)(C)C(=O)C(C)(C)C(C)(C)C,114%
2,N#C/C(=C\NC(=S)N=Nc1c(O)[nH]c2ccccc12)c1nc2ccccc2s1,101%
3,CC(C)N(C(=O)c1ccccc1)C(C)C,97%
4,Nc1c(Br)cc(O)c2c1C(=O)c1ccccc1C2=O,100%
5,Cc1ccnc(Nc2nc3ccccc3[nH]2)n1,97%
6,Cc1cc(=O)n(Nc2ccccc2)c(O)c1C#N,99.4%
7,CCCCOC(=O)c1ccccc1O,117%
8,CCOC(=O)c1c[nH][nH]c1=O,96.5%
9,O=C1NCC2CCCC1C2 (stereo not given),96.7%
10,CCC(C)C1CCC(O)CC1 (stereo not given),99%
11,CCOC(=O)Nc1nccs1,106%
12,COc1ccc(Br)c(C=O)c1,46.1%
13,O=C1NC(=O)/C(=C\c2ccncc2)N1,92.6%
14,O=C(CCl)Oc1ccc([N+](=O)[O-])cc1,103%
15,CC(C)c1ccc(C(=O)OCCCl)cc1,93.6%
16,Cc1ccc(C)c2c1CCC2=O,95.7%
17,Cc1c(-c2ccc(C3CCCCC3)cc2)nc2ccc(F)cc2c1C(=O)O,47.9%
18,CC(=O)O[C@H]1CC[C@]2(C)C3=C(C(=O)C[C@H]2C1(C)C)[C@]1(C)CC[C@H]([C@H](C)CCC(=O)O)[C@@]1(C)CC3=O,99.3%
19,Nc1cc(N)ncn1,97.2%
20,CCNc1ncnc2[nH]ncc12,107%

row,Structure (SMILES),growth
1,O=C1C=C[C@H](O)[C@@]2(CO)O[C@@H]12,85.9%
2,CCOP(=O)(OCC)/C(=C\N1C(=O)CC(=O)NC1=S)C(=O)OC,99.2%
3,C=CC1=NC(C)(C)CC(C)O1 (stereo not given),112%
4,CCOC(=O)c1ccc(C(C)(C)C)cc1,104%
5,COc1ccc(C(=O)C(=O)c2ccccc2)cc1,106%
6,O=[N+]([O-])c1ccc2[nH]c(=S)n(/C=C(/c3ccc(Cl)cc3Cl)S(=O)(=O)Cc3ccc(Cl)cc3Cl)c2c1,93.6%
7,COc1ccc(C2CC(c3ccccc3)=Nc3ccccc3S2)cc1 (stereo not given),106%
8,Nc1ccn(C2OC(CO)C(O)C2F)c(=O)n1 (stereo not given),65.4%
9,OC(CCN1CCCCC1)(c1ccccc1)c1ccccc1,99.2%
10,C=C1CC2(OC1=O)C(=O)N(C)c1ccc(I)cc12 (stereo not given),-76.6% (active)
11,CCOP(=O)(NC(c1ccccc1)c1ccccc1)OCC,105%
12,CC(C)NC(=O)OCc1c(COC(=O)NC(C)C)c(-c2ccc(Cl)cc2)n2c1CCC2,33.2%
13,CCCCNc1ccc(-c2ccc(NCCCC)cc2)cc1,71.7%
14,CN1CCCN(C(c2ccccc2)c2ccc(Cl)cc2)CC1 (stereo not given),91.1%
15,C=CCOc1ccc(Cl)cc1Cl,101%
16,Cc1cc(NC(=O)c2ccccc2)c(Cl)cc1N,95.8%
17,Oc1ccc(CCC2CCNc3ccccc32)cc1 (stereo not given),89.4%
18,COC1OC(COC(C)=O)C(OC(C)=O)C(OC(C)=O)C1OC(C)=O (stereo not given),104%
19,CC(=O)C[n+]1ccc(C)cc1Sc1ccccc1C,90.7%
20,Nc1nc2nnc(-c3ccccc3)c(-c3ccccc3)n2n1,127%
